These results are taken from PubChem BioAssay AID488969 (Vanderbilt High Throughput Screening Facility, 2010).

Structures are written as SMILES. Over roughly 110,000 compounds, “z-score” has its median near -0.1; the highest 2% begin near 2. The list comes from a sample in which the highest values are over-represented; it also holds similar structures and randomly drawn compounds. Calls of active or inactive are those of the source.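 The calls were made as follows: active = z-score in the third read window above 3 or below -3; inactive = the rest.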

Sequence of Metabotropic glutamate receptor 8 (Rattus norvegicus) (P70579 whole entry, looked up): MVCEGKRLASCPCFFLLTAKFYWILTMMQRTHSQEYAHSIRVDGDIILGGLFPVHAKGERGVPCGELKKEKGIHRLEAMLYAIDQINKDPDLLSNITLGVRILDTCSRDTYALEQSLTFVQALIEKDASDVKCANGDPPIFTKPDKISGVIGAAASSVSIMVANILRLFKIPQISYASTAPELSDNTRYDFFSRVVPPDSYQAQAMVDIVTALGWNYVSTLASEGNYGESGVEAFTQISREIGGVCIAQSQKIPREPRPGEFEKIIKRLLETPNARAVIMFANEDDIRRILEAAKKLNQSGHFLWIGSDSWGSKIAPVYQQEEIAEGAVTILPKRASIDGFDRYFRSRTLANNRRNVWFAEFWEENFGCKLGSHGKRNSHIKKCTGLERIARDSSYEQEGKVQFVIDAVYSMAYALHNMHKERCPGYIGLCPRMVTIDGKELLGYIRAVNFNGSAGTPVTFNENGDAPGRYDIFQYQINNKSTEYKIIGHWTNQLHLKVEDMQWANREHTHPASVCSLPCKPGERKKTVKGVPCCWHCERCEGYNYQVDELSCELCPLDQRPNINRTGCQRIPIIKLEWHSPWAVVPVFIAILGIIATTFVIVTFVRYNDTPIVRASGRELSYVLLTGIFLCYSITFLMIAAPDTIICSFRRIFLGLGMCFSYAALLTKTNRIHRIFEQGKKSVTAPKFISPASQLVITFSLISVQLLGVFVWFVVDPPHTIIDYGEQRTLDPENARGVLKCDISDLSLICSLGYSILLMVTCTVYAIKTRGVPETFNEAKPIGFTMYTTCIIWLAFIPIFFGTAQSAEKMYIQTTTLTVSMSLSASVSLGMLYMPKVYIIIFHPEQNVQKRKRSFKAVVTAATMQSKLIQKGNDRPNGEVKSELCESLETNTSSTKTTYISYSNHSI

The experiment has as its target Metabotropic glutamate receptor 8 (Rattus norvegicus) (UniProt P70579). As to the kind of experiment: mGluR8 Gi/Go-coupled signaling modulation – cell-based, rat, thallium flux, HTS, primary screen (AID 488969). As to conditions: HEK293 rat mGluR8, GIRK (G protein-gated inwardly rectifying potassium channel) thallium flux, FluoZin2; at 10 µM; stronger effect = higher value; submaximal glutamate (EC20) added with thallium.
`Cc1cc(OCC(=O)O)c2ccccc2n1` registered a z-score of -0.146.
Next, `Cc1cc(S(=O)(=O)NCC(=O)O)ccc1F`: 0.254; `O=[N+]([O-])c1cccc(-c2nnc(-c3ccc4c(c3)OCO4)o2)c1`: -0.286; `O=C(CSc1nc2ccccc2[nH]1)N/N=C/C=C/c1ccccc1[N+](=O)[O-]`: -0.487.
The molecule `CCCCNC(=S)NNC(=O)c1csc2c1CCC(C)C2` (stereo unspecified) yielded a z-score of 0.319.
With `COc1ccc([N+](=O)[O-])cc1NC(=O)C1CCCO1` (stereo unspecified) the figure was -0.326; with `CCOc1ccc(Br)cc1/C(C)=N\NC1=NCCN1`, 3.75 (active); with `Cc1onc(-c2c(F)cccc2Cl)c1C(=O)Nc1cccc2nsnc12`, 2.67.
In the case of `CCOc1ccc(NC(=O)c2ccco2)cc1`, the z-score was found to be -0.0362.
With `Cc1cc(NC(=O)C(=O)NCCN2CCN(C(=O)c3cccs3)CC2)ccc1Br` the figure was -0.64.
`CC(Oc1ccc(Cl)cc1Cl)C(=O)NN=C1CCN(C)CC1` (stereo unspecified): the z-score was -0.0448.
With `CC(C)OC(=O)c1c(NC(=O)c2ccco2)sc2c1CCCCC2` the figure was -0.501; with `O=C(NC(=S)Nc1cc(C(F)(F)F)ccc1Cl)c1ccccc1`, 1.04.
As to `C1=C(CCNCC2CC2)CCCC1`, the z-score is 0.204.
For `O=C(COC(=O)CCC1CCCC1)Nc1ccc(Cl)cc1F`, the z-score was -0.306.
`O=C1NC(=S)SC1=C1CCCC1`: the z-score was 1.36.
With `Cc1ccc(-c2nc3ccccc3o2)cc1NC(=S)NC(=O)c1cccs1` the figure was 1.65.
In turn, `Cc1ccc(-c2cc(C(=O)Nc3cnn(C(C)C)c3)no2)cc1` came in with a z-score of 0.74.
Next, `O=C1N/C(=C\c2ccc(N3CCOCC3)c(F)c2)C(=O)N1Cc1ccccc1`: -0.434; `Cc1ccccc1NC(=S)NCc1cccn1C`: -0.488.
`O=C(COc1ccc(Br)cc1Cl)NC(=O)NCc1ccccc1` returned a z-score of 0.301.
As to `O=C(NN=C(Cc1ccccc1)Cc1ccccc1)c1ccc(F)cc1`, the z-score is 4.71 (active).
Next, `O=S(=O)(/N=C(/Nc1ccc(F)c(F)c1F)c1ccccc1)c1ccccc1`: -0.125; `O=c1n(Cc2ccc(Cl)cc2)c2sc3c(c2c2ncnn12)CCCC3`: -0.595.
As to `C=CCn1c(SCC(=O)Nc2sccc2C(N)=O)nc2ccccc2c1=O`, the z-score was -0.59.
In turn, `CCCCCC(=O)Nc1c(-c2ccc(OC)cc2)c(=O)c2ccccc2n1C` showed a z-score of 0.109.
Next, `CCOC(=O)Nc1ccc(OC)cc1S(=O)(=O)N1CCCCC1`: 0.612; `Cc1ccc(-c2n[nH]c(=S)n2Cc2ccccc2)cc1`: -0.277.
Molecule `CCNC(=S)NNC(=O)c1cc(-c2cccc(C)c2)nc2ccccc12` displayed a z-score of 0.214.
Next, `O=C(Nc1cccc2ccccc12)c1ccccc1NS(=O)(=O)c1cccc2cccnc12`: -0.0553.
Next, `COc1ccc(S(=O)(=O)N(C)CC(=O)Nc2ccc3c(c2)OCO3)cc1`: 0.0177; `COC(=O)CC(NC(=O)c1ccc(C)cc1)c1ccccc1` (stereo unspecified): -0.129; `O=C(CCN1C(=O)C2CC=C(Cl)CC2C1=O)NCc1ccco1` (stereo unspecified): -0.187.
Next, `CC(=O)c1nc(N2C(=O)CC(Cc3cccc(C)c3)C2=O)sc1C` (stereo unspecified): -0.395; `COc1ccccc1NC(=O)c1ccc(NC(=O)COC(=O)CC(NC(=O)c2ccccc2Cl)c2ccccc2)cc1` (stereo unspecified): -0.112; `CN(C)c1ccnc(Oc2ccc(C(C)(C)C)cc2)c1C#N`: -0.212.
Turning to `COCCn1c(=S)[nH]c2cc(C(=O)N3CCN(c4ccc(F)cc4)CC3)ccc2c1=O`, the z-score was 4.3 (active).
Next, `CCOC(=O)CCCCC(=O)c1[nH]c(=O)[nH]c1CSCCO`: 0.565; `Nn1c(SCC(=O)Nc2ccc3c(c2)OCCO3)nnc1-c1ccccn1`: -0.0196; `O=C(Nc1ccc(S(=O)(=O)Nc2ncccn2)cc1)c1ccc(Br)s1`: 0.347.
`O=C(O)C1CCCCC1C(=O)Nc1cc(Cl)ccc1Cl` (stereo unspecified) yielded a z-score of 2.08.
As for `Cc1ccc(NC(=O)c2ccc(C(C)(C)C)cc2)cc1[N+](=O)[O-]`, the z-score turned out to be 2.5.
Next, `COc1ccc(Cc2c[nH]c(=O)[nH]c2=O)cc1`: -0.218; `C=CCn1c(=S)[nH]c2sc3c(c2c1=O)CCC3`: 10.9 (active); `Cc1cccc(C)c1OCC(=O)NCc1nnc(SCC(=O)NC2CCCCC2C)n1C` (stereo unspecified): -0.0497.
Next, `Cn1c(-c2cc3c(C(F)(F)F)nn(C)c3s2)n[nH]c1=S`: -0.114; `COc1cc(/C(C)=N/NC(=S)NC(C)C)cc(OC)c1OC`: -0.0595; `c1ccc(-n2nnnc2-n2ccnc2)cc1`: 0.463.
Next, `Cc1cccc2cc(C(c3nnnn3C(C)(C)C)N3CCN(C(=O)c4ccco4)CC3)c(=O)[nH]c12` (stereo unspecified): 0.516; `O=C(NC(C(=O)O)c1ccccc1)c1ccccc1` (stereo unspecified): 0.488.
For the molecule `COc1ccc(N2CCN(C(=O)c3cn(C4CCCC4)c(=O)c4c3c3ccccc3n4C)CC2)cc1`, the z-score was -0.454.
Next, `Cc1ccnc(NC(=O)c2cccs2)c1`: -0.306.
Next, `O=C(c1cc(-c2ccccc2)on1)N1CCN(C(=O)c2ccco2)CC1`: 2.21; `CCOc1ccc(CCNC(=O)C2CCN(C(=O)N(C)C)CC2)cc1OCC`: 0.862.
With `CC(C)(C)NC(=O)c1cc(Cl)ccc1[N+](=O)[O-]` the figure was -0.172; with `C=CCOn1c(=O)c(-c2ccc(OC)c(OC)c2)[n+]([O-])c2ccccc21`, -0.224; with `CCC(CC)c1nnc(NC(=O)Oc2ccccc2)s1`, -0.366.
`CCSc1nc2[nH]ncc2c(=O)[nH]1` showed a z-score of -0.145.
With `Cc1ccc(NC(=O)CCn2cnc3cc(C)c(C)cc32)cc1` the figure was -0.642; with `CCOC(=O)c1sc2nc(CC(=O)OC)nc(NCc3ccco3)c2c1C`, -0.245.
In the case of `CC(O)c1nc2ccccc2n1C1CCCCC1` (stereo unspecified), the z-score is 6.36 (active).
The molecule `CC(=O)c1cccc(N(CC(=O)Nc2ccc(F)cc2)S(C)(=O)=O)c1` came in with a z-score of 2.52.
With `Cc1cccc(Oc2ncc(-c3ccc(Cl)cc3)cn2)c1` the figure was 0.0612; with `Cc1occc1-c1nnc(SCc2cc(=O)n3cc(Br)ccc3n2)n1C`, 0.0968.
`Cn1cccc1Cc1nnc(SCC(=O)Nc2ccc(F)cc2)n1-c1ccc(F)cc1`: the z-score is -0.84.
Next, `CC1(C)NC(=O)N(CC(O)COc2ccc(-c3ccccc3)cc2)C1=O` (stereo unspecified): -0.0166; `CC(OC(=O)CN1C(=O)C2CCCCC2C1=O)C(=O)Nc1ncc(Cl)cc1Cl` (stereo unspecified): 0.031.
Consider `COc1ccccc1C(=O)NC(=S)N1CCCc2ccccc21`, for which the z-score came to -0.0293.
With `Cc1ccc(-n2[nH]c(C)c(C=Nc3ccc4[nH]c(=O)[nH]c4c3)c2=O)cc1` the figure was -0.443.
Next, `NC(=S)N/N=C/c1ccc(-c2ccc(Cl)c(Cl)c2)o1`: 0.653; `Cc1ccc(SCCNC(=O)c2ccccc2C)cc1`: -0.0405.
With `CC(C)c1nc(=S)c2ccccc2[nH]1` the figure was 13.7 (active).
On to `CCOC(=O)N1CCN(C(=O)CN(C2CCCCC2)S(=O)(=O)c2ccc(F)cc2)CC1`, for which the z-score is 0.315.
In turn, `COC(=O)C(CC(C)C)NC(=O)c1ccc([N+](=O)[O-])cc1` (stereo unspecified) displayed a z-score of 2.03.
With `CCC(=O)N1CCN(c2ccccc2NC(=O)COc2cccc(C)c2)CC1` the figure was 13 (active).
Next, `Cc1ccc(CN2C3=NCCCN3c3ccccc32)cc1`: 3.51 (active); `Cc1cccc(-n2c(O)c(C=Nc3c(C)n(C)n(-c4ccccc4)c3=O)c3ccccc3c2=O)n1`: -0.137; `Cc1sc(NC(=O)CSc2nnc(-c3ccc(F)cc3)o2)c(C#N)c1C`: -0.213.
With `COc1cc(NC(=O)c2cccnc2Sc2ccc(Cl)cc2)cc(OC)c1OC` the figure was -0.134; with `CCOC(=O)C(C)Sc1nc(C2CC2)cc(C(F)(F)F)c1C#N` (stereo unspecified), 1.1; with `CCCCCCCCCOC(=O)C[n+]1csc(CCO)c1C`, 0.0302.
Molecule `CCOC(=O)c1c(C)oc2ccc(OCC(=O)C(C)(C)C)cc12` came in with a z-score of -1.03.
With `C/C(=N\NC(=O)c1ccc(Cl)c(Cl)c1)c1cccc(NC(=O)C(C)C)c1` the figure was 0.0284; with `CCOC(=O)C1=C(c2ccccc2)N=C2SCC(=O)N2C1c1cccc(OC)c1` (stereo unspecified), -0.311; with `S=c1[nH]c2cc(Cl)ccc2s1`, 14.9 (active).
Next, `FC(F)(F)C1=CC(c2ccccc2)=NCCN1`: -0.25; `NNC(=O)c1nnn(-c2nonc2N)c1-c1cccs1`: -0.0988; `O=C(NCc1ccccn1)c1c(Cl)cccc1Cl`: 0.0849.
As to `O=C(NCCSc1c[nH]c2ccccc12)c1ccc(Br)o1`, the z-score is -0.00412.
Next, `Fc1ccc2nc(Nc3nc4c(F)cccc4s3)sc2c1`: 4.98 (active).
Molecule `COc1cc(NC(=O)c2ccco2)ccc1NC(=O)C(C)C` returned a z-score of 0.332.
Next, `O=c1c2cccnc2[nH]c(=S)n1Cc1ccccc1`: 3 (active); `CCC(CC)C(=O)Nc1ccc(Nc2ccccc2)cc1`: -0.165; `Cc1c(O)ccc(/C(Cc2ccc3ccccc3n2)=N\O)c1O`: -0.308.
With `CCCCOC(=O)n1c(=S)oc2cc(Cl)ccc21` the figure was -0.00789; with `O=C(CSc1nnc(-c2ccc(OC(F)F)cc2)o1)NC(=O)NCc1ccco1`, -0.253; with `COC(=O)N/N=C/c1ccc([N+](=O)[O-])o1`, -0.0263.
With `CC1CN(C(=O)/C=C/c2cccc([N+](=O)[O-])c2)CC(C)O1` (stereo unspecified) the figure was -0.164.
On to `CCOc1cc(C)cc2oc(=O)cc(-c3ccccc3)c12`, for which the z-score worked out at 0.0205.
With `CC1CC(C)(C)NC(=S)N1CC(=O)N(C)Cc1ccccc1` (stereo unspecified) the figure was -0.189; with `COc1cc(C)nc(OCCNS(=O)(=O)c2cc(C)ccc2C)n1`, 0.217.
With `CCOc1nc(Nc2ccc(OC)cc2)nc(OCC)n1` the figure was -1.62; with `Cc1ccc(C(=O)CC(=O)COc2ccc(Cl)cc2C)cc1`, 5.45 (active); with `COc1ccsc1C(=O)N1CCN(Cc2ccc3c(c2)OCO3)CC1`, -0.0804.
With `CCOc1ccc(-c2nnn(CC(=O)c3cc(OC)ccc3OC)n2)cc1` the figure was 1.52.
In turn, `C/C(=N\NC(=S)NCc1ccccc1)c1ccc2ccccc2c1` yielded a z-score of 2.12.
`COc1ccc(C(=O)N/N=C/c2ccc3cccc(OCc4ccccc4)c3n2)cc1`: the z-score is 3.81 (active).
Next, `Cc1ccccc1N1C(=O)C(Oc2ccc(Cl)cc2)C1CNC(C)(C)C` (stereo unspecified): 0.46.
Next, `CCc1cccc(NC(=O)CCSCCC(=O)Nc2cccc(CC)c2)c1`: 3.02 (active).
With `C/C(=N\Nc1ccc(C(=O)O)cc1)c1nc2ccccc2n1C` the figure was -0.702; with `COc1ccc(OC)c(NC(=S)NCCC(c2ccccc2)c2ccccc2)c1`, -0.202.
